Experimental data reported in PubChem BioAssay (Tox21).
Values joined by “and” are separate entries in the source; they are usually repeats but may differ in a detail not shown here. Equal values may be shown once. Results filed as inconclusive are left out. Where a call stands in place of a potency, no number is given. Active and inactive are the calls of the source. Unless noted, calls come from the whole dose curve; as a rule, active = well fitted activation curve with a large enough effect in the repeat runs; inconclusive = weak or mixed curves; inactive = no such curve, though single readings can be large or run the other way.

experiment: qHTS assay for small molecule agonists of the p53 signaling pathway (AID 651631; calls by dose curve; note: potency is the fitted concentration of half-maximal effect); conditions: HCT-116 p53RE-bla reporter, beta-lactamase FRET ratio, 16 h; series mostly up to 73.3 µM
Outline: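 Stably transfected HCT-116 cells (beta-lactamase behind p53 response elements) get compounds after a 5 h settling period; 16 h later at 37 °C, FRET substrate is loaded and fluorescence read after 2 h.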
Note: nearly all actives have a fitted effect of over 15% in size.

| SMILES | Potency |
| --- | --- |
| CC(=O)OC(C)(C)C1CC=C(C)CC1 (centres undefined) | inactive |
| Cc1ccc(C(C)C)cc1 | inactive |
| c1cnc2c(c1)ccc1cccnc12 | 30.9 µM (active) and 24.3 µM (active) |
| Cc1cc(CC(=O)O)n(C)c1C(=O)c1ccc(Cl)cc1 | inactive |
| C[Si](C)(C)N[Si](C)(C)C | inactive |
| OC[C@H]1O[C@@H](Oc2ccc(O)cc2)[C@H](O)[C@@H](O)[C@@H]1O | inactive |
| CCCCCCCCC(=O)O | inactive |
| CCn1cc(C(=O)O)c(=O)c2cc3c(cc21)OCO3 | inactive |
| Cc1cc(C)cc(O)c1 | inactive |
| Cc1ccc([N+](=O)[O-])cc1N | inactive |
| CC(C)(C)NC[C@H](O)COc1nsnc1N1CCOCC1 | inactive |

experiment: qHTS assay for small molecules that induce genotoxicity in human embryonic kidney cells expressing luciferase-tagged ATAD5 (AID 651632); conditions: HEK293T ATAD5-luciferase induction, 16 h; series mostly up to 83.3 µM
Outline: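 Luminescence read-out: after 16 hr compound exposure at 37C, ATAD5-luciferase HEK293T cells received Amplite, 30 min RT, then CCD imaging. A rise in signal marks genotoxic stress.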

| SMILES | Potency |
| --- | --- |
| Cc1ccccc1Cl | inactive |
| CCCCCCC(=O)O | inactive |
| COc1ccccc1[N+](=O)[O-] | inactive |
| Cc1ccccc1C=O | inactive |
| Nc1cccc(C(F)(F)F)c1 | inactive |
| CCCOC(=O)NCCCN(C)C | inactive |
| COc1ccc(N)c(OC)c1 | inactive |
| Nc1nc(N)c2nc(-c3ccccc3)c(N)nc2n1 | inactive |
| Cc1ccc(Cl)cc1 | inactive |
| CC/C=C(\C(=O)N[C@@H]1C(=O)N2C(C(=O)OCOC(=O)C(C)(C)C)=C(COC(N)=O)CS[C@H]12)c1csc(N)n1 | inactive |
| CC(C)=CCC/C(C)=C/C=O | inactive |
| Cc1nnc(NS(=O)(=O)c2ccc(N)cc2)s1 | inactive |
| CC(=O)OCc1ccc2c(c1)OCO2 | inactive |
| NC(=O)NC(N)=O | inactive |
| CC(=O)c1nccs1 | inactive |
| OCc1ccc(Cl)cc1Cl | inactive |
| CC1(C)C(=O)N(Cl)C(=O)N1Cl | inactive |
| CCc1cccc(CC)c1N | inactive |
| O=C(O)Cc1c[nH]c2ccccc12 | inactive |

| SMILES | Potency |
| --- | --- |
| NC(=O)c1ncn([C@@H]2O[C@H](CO)[C@@H](O)[C@H]2O)n1 | inactive |
| CCCN(CCC)C(=O)SCC | inactive |
| CCOC(=O)CC(=O)OCC | inactive |
| CCCCCCCCCCCCCC(=O)O | inactive |
| CCCCCCCC(=O)O | inactive |
| O=C(c1ccccc1)c1ccc(O)c(O)c1O | inactive |
| O=[N+]([O-])c1ccccc1C(F)(F)F | inactive |
| COc1ccc([C@@H]2CC(=O)c3c(O)cc(O[C@@H]4O[C@H](CO[C@@H]5O[C@@H](C)[C@H](O)[C@@H](O)[C@H]5O)[C@@H](O)[C@H](O)[C@H]4O)cc3O2)cc1OC | inactive |
| CC(=O)OC(C)(C)C1CC=C(C)CC1 (centres undefined) | inactive |
| Cc1ccc(C(C)C)cc1 | inactive |
| c1cnc2c(c1)ccc1cccnc12 | inactive |
| Cc1cc(CC(=O)O)n(C)c1C(=O)c1ccc(Cl)cc1 | inactive |
| C[Si](C)(C)N[Si](C)(C)C | inactive |
| OC[C@H]1O[C@@H](Oc2ccc(O)cc2)[C@H](O)[C@@H](O)[C@@H]1O | inactive |
| CCCCCCCCC(=O)O | inactive |
| CCn1cc(C(=O)O)c(=O)c2cc3c(cc21)OCO3 | inactive |
| Cc1cc(C)cc(O)c1 | inactive |
| Cc1ccc([N+](=O)[O-])cc1N | inactive |
| CC(C)(C)NC[C@H](O)COc1nsnc1N1CCOCC1 | inactive |
